# In the supplement of paper PMC8728848:
# The sample as a whole holds a higher share of the strongest signals than the screen did.
# What was measured:
# Assay in all cases: glycan array binding signal (z-score within array); higher = stronger binding
# Conditions in all cases: glycan notation: IUPAC condensed, linker removed
# Gal(b1-4)GlcNAc = target: Gal(b1-4)GlcNAc
# Procedure, shortened: (§1)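 Negative Z-scores can be read as non-binding. The Z-score is calculated within each array and then averaged across arrays of one protein sequence at different concentrations or buffers and across linkers. Arrays, 3228 in all, were curated from the Consortium for Functional Glycomics database and kept only where the protein sequence was available.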
# [1] = target: Gal(b1-4)GlcNAc(b1-2)Man(a1-3)[GlcNAc(b1-4)][Gal(b1-4)GlcNAc(b1-2)Man(a1-6)]Man(b1-4)GlcNAc(b1-4)GlcNAc
# Procedure, shortened: as §1
# [2] = target: Gal(b1-4)GlcNAc(b1-3)Gal(b1-3)GalNAc
# Procedure, shortened: as §1
# Gal3S(b1-4)Glc6S = target: Gal3S(b1-4)Glc6S
# Procedure, shortened: as §1
# Gal6S(b1-4)Glc = target: Gal6S(b1-4)Glc
# Procedure, shortened: as §1
# GlcNAc(b1-3)Gal(b1-4)Glc = target: GlcNAc(b1-3)Gal(b1-4)Glc
# Procedure, shortened: as §1
# [3] = target: GlcNAc(b1-3)Gal(b1-4)GlcNAc(b1-3)Gal(b1-4)GlcNAc(b1-2)[GlcNAc(b1-3)Gal(b1-4)GlcNAc(b1-3)Gal(b1-4)GlcNAc(b1-6)]Man(a1-6)[GlcNAc(b1-3)Gal(b1-4)GlcNAc(b1-3)Gal(b1-4)GlcNAc(b1-2)Man(a1-3)]Man(b1-4)GlcNAc(b1-4)[Fuc(a1-6)]GlcNAc
# Procedure, shortened: as §1
# [4] = target: GlcNAc(b1-3)Gal(b1-4)GlcNAc(b1-3)Gal(b1-4)GlcNAc(b1-3)Gal(b1-4)GlcNAc(b1-2)[GlcNAc(b1-3)Gal(b1-4)GlcNAc(b1-3)Gal(b1-4)GlcNAc(b1-3)Gal(b1-4)GlcNAc(b1-6)]Man(a1-6)[GlcNAc(b1-3)Gal(b1-4)GlcNAc(b1-3)Gal(b1-4)GlcNAc(b1-3)Gal(b1-4)GlcNAc(b1-2)Man(a1-3)]Man(b1-4)GlcNAc(b1-4)[Fuc(a1-6)]GlcNAc
# Procedure, shortened: as §1
# [5] = target: GlcNAc(b1-3)Gal(b1-4)GlcNAc(b1-3)Gal(b1-4)GlcNAc(b1-3)Gal(b1-4)GlcNAc(b1-3)Gal(b1-4)GlcNAc(b1-2)[GlcNAc(b1-3)Gal(b1-4)GlcNAc(b1-3)Gal(b1-4)GlcNAc(b1-3)Gal(b1-4)GlcNAc(b1-3)Gal(b1-4)GlcNAc(b1-6)]Man(a1-6)[GlcNAc(b1-3)Gal(b1-4)GlcNAc(b1-3)Gal(b1-4)GlcNAc(b1-3)Gal(b1-4)GlcNAc(b1-3)Gal(b1-4)GlcNAc(b1-2)Man(a1-3)]Man(b1-4)GlcNAc(b1-4)[Fuc(a1-6)]GlcNAc
# Procedure, shortened: as §1
# GlcNAc(b1-3)GalNAc = target: GlcNAc(b1-3)GalNAc
# Procedure, shortened: as §1
# [6] = target: GlcNAc(b1-3)[GlcNAc(b1-6)]Gal(b1-4)GlcNAc
# Procedure, shortened: as §1
# [7] = target: Man(a1-2)Man(a1-3)[Man(a1-2)Man(a1-6)]Man
# Procedure, shortened: as §1
# [8] = target: Man(a1-3)[Man(a1-6)]Man(b1-4)GlcNAc(b1-4)[Fuc(a1-6)]GlcNAc
# Procedure, shortened: as §1
# [9] = target: Neu5Ac(a2-3)Gal(b1-3)GlcNAc(b1-2)Man(a1-3)[GlcNAc(b1-4)][Neu5Ac(a2-3)Gal(b1-3)GlcNAc(b1-2)Man(a1-6)]Man(b1-4)GlcNAc(b1-4)GlcNAc
# Procedure, shortened: as §1
# [10] = target: Neu5Ac(a2-3)Gal(b1-4)GlcNAc
# Procedure, shortened: as §1
# [11] = target: Neu5Ac(a2-3)Gal(b1-4)GlcNAc(b1-2)Man(a1-3)[Neu5Ac(a2-6)Gal(b1-4)GlcNAc(b1-2)Man(a1-6)]Man(b1-4)GlcNAc(b1-4)GlcNAc
# Procedure, shortened: as §1
# [12] = target: Neu5Ac(a2-3)Gal(b1-4)GlcNAc(b1-2)[Neu5Ac(a2-3)Gal(b1-4)GlcNAc(b1-4)]Man(a1-3)[GlcNAc(b1-4)][Neu5Ac(a2-3)Gal(b1-4)GlcNAc(b1-2)[Neu5Ac(a2-3)Gal(b1-4)GlcNAc(b1-6)]Man(a1-6)]Man(b1-4)GlcNAc(b1-4)GlcNAc
# Procedure, shortened: as §1
# [13] = target: Neu5Ac(a2-3)[GalNAc(b1-4)]Gal(b1-4)GlcNAc(b1-3)GalNAc
# Procedure, shortened: as §1
# [14] = target: Neu5Ac(a2-6)Gal(b1-4)GlcNAc(b1-3)Gal(b1-4)GlcNAc(b1-2)Man(a1-3)[Neu5Ac(a2-6)Gal(b1-4)GlcNAc(b1-3)Gal(b1-4)GlcNAc(b1-2)Man(a1-6)]GalNAc
# Procedure, shortened: as §1
# [15] = target: Neu5Ac(a2-6)Gal(b1-4)GlcNAc(b1-3)Gal(b1-4)GlcNAc(b1-3)Gal(b1-4)GlcNAc
# Procedure, shortened: as §1
# [16] = target: Neu5Ac(a2-6)Gal(b1-4)GlcNAc(b1-3)Gal(b1-4)GlcNAc(b1-3)Gal(b1-4)GlcNAc(b1-2)Man(a1-3)[Neu5Ac(a2-6)Gal(b1-4)GlcNAc(b1-3)Gal(b1-4)GlcNAc(b1-3)Gal(b1-4)GlcNAc(b1-2)Man(a1-6)]GalNAc
# Procedure, shortened: as §1
# [17] = target: Neu5Ac(a2-6)Gal(b1-4)GlcNAc(b1-3)Gal(b1-4)[Fuc(a1-3)]GlcNAc(b1-3)Gal(b1-4)[Fuc(a1-3)]GlcNAc
# Procedure, shortened: as §1
# [18] = target: Neu5Ac(a2-6)Gal(b1-4)GlcNAc(b1-6)[Gal(b1-3)GlcNAc(b1-3)]Gal(b1-4)Glc
# Procedure, shortened: as §1
# [19] = target: Neu5Ac(a2-6)GlcNAc(b1-4)GlcNAc(b1-4)GlcNAc
# Procedure, shortened: as §1
# [20] = target: Neu5Ac(a2-8)Neu5Ac(a2-3)Gal(b1-3)GalNAc(b1-4)[Neu5Ac(a2-8)Neu5Ac(a2-3)]Gal(b1-4)Glc
# Procedure, shortened: as §1
# [21] = target: Neu5Ac9Ac(a2-6)Gal(b1-4)GlcNAc
# Procedure, shortened: as §1
binder,measurement,setting,value
Epa8 (Candida glabrata) (protein) MGSSHHHHHHSSGLVPRGSHMASSRALSDYPLGCSPLLGTKLTPGLSMELYEYPLDNHGIGPHCWDPAYLNPEYPRTGFESHKLIGTAQNVMSLNFEHRTQDCHVEFSNLPASFNFPDQITLTNFTMLLYGYFKPKESGRYRFHMEADDLLLMNLGAGNAFDCCAHEATRNNLGDYIAYDIWAGTRKDVEVFLEKEVFYPLRLFFNNRDGRAALDFSYYLNGATEPGTDIPELLFSLPDGESCPAYI,glycan array binding signal (z-score),Gal(b1-4)GlcNAc,-0.292
same,glycan array binding signal (z-score),[1],-1.47
same,glycan array binding signal (z-score),[2],-1.06
same,glycan array binding signal (z-score),Gal3S(b1-4)Glc6S,0.684
same,glycan array binding signal (z-score),Gal6S(b1-4)Glc,0.199
same,glycan array binding signal (z-score),GlcNAc(b1-3)Gal(b1-4)Glc,-0.331
same,glycan array binding signal (z-score),[3],3.86
same,glycan array binding signal (z-score),[4],3
same,glycan array binding signal (z-score),[5],2.23
same,glycan array binding signal (z-score),GlcNAc(b1-3)GalNAc,-0.661
same,glycan array binding signal (z-score),[6],0.492
same,glycan array binding signal (z-score),[7],-0.246
same,glycan array binding signal (z-score),[8],2.33
same,glycan array binding signal (z-score),[9],1.49
same,glycan array binding signal (z-score),[10],-0.315
same,glycan array binding signal (z-score),[11],0.195
same,glycan array binding signal (z-score),[12],-0.346
same,glycan array binding signal (z-score),[13],0.105
same,glycan array binding signal (z-score),[14],2.31
same,glycan array binding signal (z-score),[15],-0.084
same,glycan array binding signal (z-score),[16],3.31
same,glycan array binding signal (z-score),[17],-0.491
same,glycan array binding signal (z-score),[18],-0.638
same,glycan array binding signal (z-score),[19],-0.271
same,glycan array binding signal (z-score),[20],0.256
same,glycan array binding signal (z-score),[21],-0.4
